About 83,000 compounds went through this panel and 20% of them were active in at least one assay; those are over-represented in the sample as a whole.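 48-hour exposure, single concentration, 96-well plates; percent growth endpoint where 0 means no net growth. Active: below 10.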 Values without a mark were called inactive. Active and inactive are the calls of the source.
System: HCT-116 colon
Test: NCI-60 one-dose screen, 48 h (100 = growth as untreated, 0 = no growth, -100 = all killed)
Details: 10 µM unless noted

Row | SMILES | growth
1 | CC/C=C\C/C=C\C[C@H]1C/C=C2/C(=O)C=C[C@H]2C/C=C\CCC(=O)O1 | -63.4% (active)
2 | Cn1c(C(N)=O)cc2c1-c1nc(NC3CCCCC3)ncc1CCC2 | 88.1%
3 | CCOP(=O)(CCN1CCN(CCCCCOc2cc3c(cc2OC)C(=O)N2CCC[C@H]2C=N3)CC1)OCC | 80.1%
4 | O=C(NCCCN1CCN(CCCNC(=O)C2CCCCC2)CC1)C1CCCCC1 | 95.6%
5 | COC(=O)c1cc(-c2cccs2)c(C#N)c(N)c1C#N | 95.5%
6 | COc1cc(NC(=O)CCl)ccc(=O)c1 | 62.6%
7 | C[C@]12CC[C@@H]3c4cc(O)c(O)cc4CC[C@H]3[C@@H]1CC[C@@H]2O | 37.9%
8 | c1ccc([P+](CCC[P+](c2ccccc2)(c2ccccc2)c2ccccc2)(c2ccccc2)c2ccccc2)cc1 | 67.5%
9 | CC(=O)c1cc(C(=O)c2ccc3c(c2)Sc2ccccc2N3)c2cc(C)ccn12 | -23.6% (active)

System: HCC-2998 colon
Test: as above
Details: 10 µM unless noted

Row | SMILES | growth
10 | COc1cc(Br)c(OC)cc1Br | 99.6%
11 | O=C(Nc1ccc(I)cc1)c1cc([N+](=O)[O-])ccc1O | 16.1%
12 | COC(=O)CCCCCCN=Cc1c(O)c(O)c(C(C)C)c2cc(C)c(-c3c(C)cc4c(C(C)C)c(O)c(O)c(C=NCCCCCCC(=O)OC)c4c3O)c(O)c12 | 32.6%
13 | C=CCn1c(C)nc2ccc(Nc3nc(Nc4ccc(F)cc4)nc4ccccc34)cc21 | 80.6%
14 | Clc1ccc2c(c1)NC1(CCSc3ccccc31)n1nccc1-2 (stereo unspecified) | 97.3%
15 | c1cc(-c2ccc3c(c2)OCO3)n2nccc2n1 | 86.9%
16 | COc1ccc(-c2nnc(COc3ccc(NS(=O)(=O)c4ccc(OC)cc4)cc3F)o2)cc1 | 93.1%
17 | CCNC(=O)CCCCC(=O)c1c(C)[nH]c(/C=C2\N=C(c3ccc[nH]3)C=C2OC)c1C | 48.6%
18 | CC[C@H](C)[C@H]1NC(=O)[C@@H](N[C@](C)(O)[C@@H](N)CC(C)C)[C@@H](C)OC(=O)[C@H](Cc2ccc(OC)cc2)N(C)C(=O)[C@@H]2CCCN2C(=O)[C@H](CC(C)C)NC(=O)[C@@H](C)C(=O)[C@H](C(C)C)OC(=O)C[C@@H]1O | -26.8% (active)
19 | O=C(CNC(=O)c1cccc2ccccc12)Nc1ccccc1Oc1ccccc1 | 21%
20 | Clc1nc(-c2cccnc2)nc2sc3c(c12)CCCCCC3 | 107%
21 | O=C(C[N+](=O)[O-])c1ccc(Cl)cc1 | 110%
22 | COc1cc2nc(Cl)nc(NCCO)c2cc1OC | 102%
23 | Cc1ccc2nc(SCn3nnc4ccccc4c3=O)[nH]c2c1 | 95.5%
24 | C=CCOc1cccc(/C=C/C(=O)c2sc(Nc3cccnc3)nc2C)c1 | 86.5%
25 | O=C(Nc1cccc(C(F)(F)F)c1)Nc1ccc(OCc2nnc(-c3ccccc3)o2)c(F)c1 | 64.3%
26 | COC(=O)c1ccc(C)cc1 | 109%
27 | COc1ccc(-c2nc(-c3nc4ccc(F)cc4[nH]3)cc3c2[nH]c2ccccc23)cc1 | 30.9%
28 | CCCC1OC(c2ccc(C(C)C)cc2)OCC1CC (stereo unspecified) | 103%

Row | SMILES | growth
29 | COc1cc(C2C=C(C)N=C3SC=CN32)cc(OC)c1OC (stereo unspecified) | 106%
30 | CCCCCCCN(CCCCCCC)C(=N)c1ccc(OC)c2ccccc12 | -92.5% (active)
31 | O=[N+]([O-])c1cccc(-c2cc(-c3cc(Br)ccc3O)[nH]n2)c1 | 43.7%
32 | COc1ccc(/C=C2\CCCC3=C2NC(C)=NC3c2ccc(OC)c(OC)c2)cc1OC (stereo unspecified) | -47.8% (active)
33 | COc1cc(Cn2c(-c3nonc3N)nc3ccccc32)ccc1C | 23.5%
34 | CCn1c(=O)c2c(=O)c3c4c(oc3oc2c2ccccc21)C(=O)c1ccccc1C4=O | 101%
35 | Clc1cccc(Cl)c1Cn1c(-c2cncs2)nc2ccccc21 | 82.6%
36 | O=C(Nc1cccc(Cl)c1)c1cc([N+](=O)[O-])ccc1O | 29.2%
37 | O=C(O)c1ccc(-n2c(=O)c3ccccc3c3ccccc3c2=O)cc1 | 110%
38 | CC/C=C\C/C=C\C[C@H]1C/C=C2/C(=O)C=C[C@H]2C/C=C\CCC(=O)O1 | -59.2% (active)
39 | Cn1c(C(N)=O)cc2c1-c1nc(NC3CCCCC3)ncc1CCC2 | 97.5%
40 | CCOP(=O)(CCN1CCN(CCCCCOc2cc3c(cc2OC)C(=O)N2CCC[C@H]2C=N3)CC1)OCC | 80.8%
41 | O=C(NCCCN1CCN(CCCNC(=O)C2CCCCC2)CC1)C1CCCCC1 | 99.9%
42 | COC(=O)c1cc(-c2cccs2)c(C#N)c(N)c1C#N | 106%
43 | COc1cc(NC(=O)CCl)ccc(=O)c1 | 105%
44 | C[C@]12CC[C@@H]3c4cc(O)c(O)cc4CC[C@H]3[C@@H]1CC[C@@H]2O | 91.4%
45 | c1ccc([P+](CCC[P+](c2ccccc2)(c2ccccc2)c2ccccc2)(c2ccccc2)c2ccccc2)cc1 | 48.1%
46 | CC(=O)c1cc(C(=O)c2ccc3c(c2)Sc2ccccc2N3)c2cc(C)ccn12 | 23.2%
